Bioassay records from PubChem BioAssay.
The list is not random: actives were taken first. Their share in the collection is about 1.3%.
BRCA1 expr act = qHTS Assay to Identify Small Molecule Activators of BRCA1 Expression | MCF7-BRCA1-FFLuc reporter, luminescence, 48 h; response scale: scaled: vehicle 0%, 10 µM genistein 100% | Potency, µM (series often up to 46.1 µM), most hits filed as activators | 380,000 compounds, 1.1% hits | AID 624202, 2012; also: nearly all actives have a fitted effect of over 80% in size
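First, MCF7-BRCA1-FFLuc cells (2000/well) attach for 2 h; next, compounds are pin-added and incubated 48 h at 37 °C; finally, luciferase reagent is added and luminescence read after 15 min.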
EPAC1 agonist = qHTS for Agonist of cAMP-regulated guanine nucleotide exchange factor 3 (EPAC1): primary screen; Rap guanine nucleotide exchange factor 3 (Homo sapiens), O95398; EPAC1 agonist qHTS, biochemical assay; response scale: 100% = response to 6.5 mM cAMP; 360,000 compounds, 0.073% hits; AID 720707, 2013; Potency, µM (top dose mostly 154 µM), hits mostly activators; also: nearly all actives have a fitted effect of over 60% in size
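Multi-concentration qHTS readout: loss of Rap1B-bound BODIPY-GDP fluorescence driven by 100 nM EPAC1 with excess GDP (50 uM), monitored kinetically at room temperature; agonist response expressed relative to 6.5 mM cAMP.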
RGS4 inh = Inhibitors of Regulator of G Protein Signaling (RGS) 4: qHTS; 390,000 compounds, 0.039% hits; Potency, µM (titrated, usually from 114 µM), most hits filed as inhibitors; Transcreener GDP fluorescence polarization, RGS4-accelerated GTP hydrolysis; Regulator of G-protein signaling 4 (Homo sapiens), P49798; also: nearly all actives have a fitted effect of over 75% in size
Target sequence (P49798 whole entry, looked up): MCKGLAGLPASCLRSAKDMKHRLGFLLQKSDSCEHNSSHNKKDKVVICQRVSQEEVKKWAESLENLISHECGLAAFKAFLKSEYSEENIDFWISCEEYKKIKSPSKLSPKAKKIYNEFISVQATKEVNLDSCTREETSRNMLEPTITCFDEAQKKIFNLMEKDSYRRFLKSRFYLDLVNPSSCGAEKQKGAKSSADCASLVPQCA
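MLSMR compounds (23 nl, pin-transferred) preincubated 10 min at room temperature with a 500nM (2x) first reagent, then RGS4 at 900nM (2x) plus Transcreener GDP mix added; fluorescence polarization (620/688 nm) read before and after 90 min at 30 °C.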
EPAC1 antagonist = qHTS for Antagonist of cAMP-regulated guanine nucleotide exchange factor 3 (EPAC1): primary screen | Rap guanine nucleotide exchange factor 3 (Homo sapiens), O95398 | 360,000 compounds, 0.14% hits | EPAC1 GEF assay, Rap1b-BODIPY-GDP exchange fluorescence | Potency, µM (titrated, usually from 115 µM), hits mostly inhibitors; also: nearly all actives have a fitted effect of over 50% in size
EPAC2 agonist = qHTS for Agonist of cAMP-regulated guanine nucleotide exchange factor 4 (EPAC2): primary screen | Rap guanine nucleotide exchange factor 4 (Homo sapiens), Q8WZA2 | EPAC2 activation, biochemical qHTS; response scale: 100% = 6.5 mM cAMP response | Potency, µM (highest dose often 154 µM), actives largely listed as activators | 360,000 compounds, 0.079% hits; also: nearly all actives have a fitted effect of over 50% in size
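Guanine nucleotide exchange by EPAC2 is measured as reduced fluorescence of BODIPY-GDP once it is released from 250 nM Rap1B. Plates are read kinetically for 30 min at room temperature; results are scaled to 6.5 mM cAMP.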
EPAC2 antag = qHTS for Antagonist of cAMP-regulated guanine nucleotide exchange factor 2 (EPAC2): primary screen; Rap guanine nucleotide exchange factor 4 (Homo sapiens), Q8WZA2; EPAC2 GEF exchange of Rap1B-BODIPY-GDP, fluorescence; Potency, µM (doses to about 114 µM), most hits filed as inhibitors; 360,000 compounds, 0.18% hits; AID 720708, 2013; also: nearly all actives have a fitted effect of over 45% in size
Hits are given with their value; . = inactive; ? = inconclusive; / = no result given; ! = a repeat was not active; [ ] = remark or other dose. Calls follow the shape of the dose curve; as a rule, active = well fitted curve in the direction sought with a large enough effect; inconclusive = small, poorly fitted or top-dose-only effect, or another doubt; inactive = no such curve, though single readings can be large; an effect the other way counts as inactive or inconclusive.

SMILES | BRCA1 expr act | EPAC1 agonist | RGS4 inh | EPAC1 antagonist | EPAC2 agonist | EPAC2 antag
COc1ccccc1C(O)Cc1nc2ccccc2n1C (configuration not stated) | 10µM | . | . | . | . | .
Clc1ccc(OCCCN2CCCCC2)c(Br)c1 | 10µM | . | . | . | . | .
CN(C(=O)c1ccc(-c2ccccc2)cc1)C1CCCCC1 | 2.82µM | . | . | . | . | .
COC(=O)c1ccc(COC(=O)c2ccc(SC)cc2OC)cc1 | 8.91µM | . | .[11.4 µM] | . | . | .
CN(C)c1ccc(C(CNC(=O)c2cccs2)N(C)C)cc1 (configuration not stated) | 12.6µM | . | . | ? | . | .
CC(C)OC(=O)CSc1nc2cc3c(cc2cc1C#N)OCO3 | 4.5µM | . | . | . | . | .
CC(=O)Nc1ccc(-n2c(=O)c3ccccc3c3ccccc3c2=O)cc1 | . | . | . | . | . | .
O=C1NC(=S)S/C1=C\c1cc(Cl)ccc1Cl | . | . | ? | ? | . | 56.2µM
NC(=O)C1CC(=O)N(c2ccc(OCc3ccc(Cl)c(Cl)c3)cc2)C1 (configuration not stated) | 10µM | . | / | . | . | .
O=C(CCc1ccccc1)Nc1ccc2ccccc2n1 | 7.08µM | . | . | . | . | .
O=S(=O)(NCc1ccc(F)cc1)c1ccc(N2CCCCS2(=O)=O)cc1 | / | / | . | / | / | /
Cc1cc2nc(-c3ccc(SCc4ccc(C(=O)O)cc4)nc3)[nH]c2cc1C | 11µM | . | ? | . | . | .
O=[N+]([O-])c1ccc(O)c(C=Nc2ccc3c(c2)OCCO3)c1 | 11µM | . | . | . | . | .
O=C(NCCc1c[nH]c2ccccc12)c1ccc2c(c1)OCO2 | ? | . | . | . | . | .
CN1CCN(C(=O)Nc2ccc3c(c2)N(C)C(=O)c2ccccc2S3)CC1 | . | . | . | . | . | .
CC(=O)NC(c1ccc(Cl)cc1Cl)c1ccc2cccnc2c1O (configuration not stated) | . | . | ? | ? | . | 20µM
Cc1ccc(C(NC(=O)C(C)C)c2cc([N+](=O)[O-])c3cccnc3c2O)cc1 (configuration not stated) | . | . | . | 50.1µM | . | .
O=c1oc2ccccc2n1CSc1nc2ccccc2s1 | 12.6µM | . | .[11.4 µM] | . | . | .
CCCCCCCCCCCCCCCC(=O)OC(CC(=O)O)C[N+](C)(C)C (configuration not stated) | . | . | 18.9µM! | . | . | ?
O=C(NC(=S)Nc1ccc2c(c1)OCCO2)c1cccc(Br)c1 | 4µM | . | . | . | . | .
CC(=O)C[C@@H]1OC[C@H](C(C)C)N1S(=O)(=O)c1ccc(C)cc1 | / | . | / | . | . | .
CCCn1c(-c2cc(OC)c(OC)c(OC)c2)nc2nc3ccccc3nc21 | .[1.84 µM] | . | . | . | . | .
O=C(CC1NCCNC1=O)Nc1ccccc1 (configuration not stated) | . | . | . | . | . | .
O=C(c1ccc(Cl)c([N+](=O)[O-])c1)N(Cc1ccco1)C1CCS(=O)(=O)C1 (configuration not stated) | . | . | . | . | . | .
CCc1ccc(OCc2ccc(C(=O)O)o2)cc1 | ? | . | . | . | . | .
SMILES | BRCA1 expr act | EPAC1 agonist | RGS4 inh | EPAC1 antagonist | EPAC2 agonist | EPAC2 antag
O=C(Nc1ccc2c(c1)OCCO2)C(=O)c1c[nH]c2ccccc12 | . | . | . | . | . | .
CCCCn1c(N)c(N(CC(C)C)C(=O)C2CCN(S(=O)(=O)c3ccccc3)CC2)c(=O)[nH]c1=O | . | . | . | . | . | .
CC(C)NC(=O)CSc1nc(Cc2ccccc2)nc2ccccc12 | . | . | . | . | . | .
COc1ccc(NC(=O)/C(C#N)=C\c2ccc(-c3cccc(C(=O)O)c3C)o2)cc1 | . | . | . | . | . | .
Cc1ccc(/C=N/N2CCN(c3ccccc3)CC2)cc1 | 12.6µM | . | . | . | . | .
CCOc1ccc(NC(=O)CN(C)C(=O)c2cn(-c3ccc(F)cc3)nc2-c2cccc(OC)c2)cc1OCC | . | . | . | . | . | .
COc1ccc(C)cc1NC(=O)c1cc(S(=O)(=O)N2CCCCC2)ccc1N1CCOCC1 | . | . | . | . | . | .
Clc1ccc(-c2nnc(-c3ccco3)o2)cc1 | 5.62µM | . | . | . | . | .
O=C(NCCc1ccccc1)c1nc2ncccn2n1 | . | . | . | . | . | .
Clc1ccc(CSc2ccc(-c3ccco3)nn2)cc1 | 12.6µM | . | . | . | . | .
Cc1c(C(=O)N2C[C@@H](C)O[C@@H](C)C2)oc2c(F)cccc12 | 11µM | . | . | . | . | .
O=C(NNc1ccccc1)OCc1ccccc1 | 11µM | . | / | . | . | .
CC(C)(C)CNC(=O)c1cccc2c1C(=O)c1ccc(-c3cc4ccccc4o3)cc1S2(=O)=O | . | . | . | ? | 100µM | .
CC1CN(S(=O)(=O)c2cccc(C(=O)Nc3ccccc3N3CCOCC3)c2)CC(C)O1 (configuration not stated) | . | 25.1µM | . | . | . | .
COC(=O)c1ccccc1NC(=O)c1cc(-c2ccco2)on1 | . | . | . | . | . | .
Cc1c(CC(=O)NC(C)C)c(=O)oc2cc3c(cc12)CCC(C)(C)O3 | 11.2µM | . | . | . | . | .
O=C(c1cc(-c2ccc(Cl)c(Cl)c2)on1)N1CCOCC1 | 1.3µM | . | . | . | . | .
O=C(CSc1ccccc1)NC1CCCCCCC1 | 10µM | . | . | . | . | .
O=C(CNc1ccccc1)Nc1cccc2ccccc12 | . | . | . | . | . | .
O=C(CSc1nc2[nH]c(=O)cc(O)c2s1)Nc1nccs1 | . | . | . | . | . | .
Cc1cccc(NC(=O)c2ccc(OCC3CCCO3)cc2)c1C (configuration not stated) | 14µM | . | . | . | . | .
O=C(NCc1ccco1)c1ccc2ccccc2c1 | 11.2µM | . | . | . | . | .
O=C(CS(=O)(=O)c1ccccc1)c1cc2cc(F)ccc2oc1=O | . | . | . | ? | . | 50.1µM
C[C@H]1CN([C@@H](C)CO)S(=O)(=O)c2ccc(Br)cc2O[C@H]1CN(C)C(=O)CN(C)C | . | . | / | . | . | .
Cc1nn(C)c(C)c1CN(C)C(=O)c1cnn2c1NC(c1ccccc1)CC2C(F)(F)F (configuration not stated) | . | . | . | . | . | .
CC(OC(=O)CNC(=O)c1ccccc1F)C(=O)Nc1nc(-c2ccccc2)cs1 (configuration not stated) | 6.31µM | . | . | . | . | .
COc1cccc(-c2csc(NNC(=O)c3cccs3)n2)c1 | . | . | . | . | . | .
Cc1ccc(-c2cc(C(=O)N3CCCCCC3)no2)cc1 | ? | . | . | . | . | .
